# Key:
# [1] = biological target: Tyrosine-protein kinase receptor UFO (Homo sapiens) (UniProt P30530); conditions: at 1 µM
# [2] = biological target: Tyrosine-protein kinase Blk (Homo sapiens) (UniProt P51451); conditions: at 0.1 µM
# [3] = biological target: Tyrosine-protein kinase Blk (Homo sapiens) (UniProt P51451); conditions: at 1 µM
# [4] = biological target: T1, Cytoplasmic tyrosine-protein kinase BMX (Homo sapiens) (UniProt P51813); conditions: at 0.1 µM
# T1 sequence (whole entry): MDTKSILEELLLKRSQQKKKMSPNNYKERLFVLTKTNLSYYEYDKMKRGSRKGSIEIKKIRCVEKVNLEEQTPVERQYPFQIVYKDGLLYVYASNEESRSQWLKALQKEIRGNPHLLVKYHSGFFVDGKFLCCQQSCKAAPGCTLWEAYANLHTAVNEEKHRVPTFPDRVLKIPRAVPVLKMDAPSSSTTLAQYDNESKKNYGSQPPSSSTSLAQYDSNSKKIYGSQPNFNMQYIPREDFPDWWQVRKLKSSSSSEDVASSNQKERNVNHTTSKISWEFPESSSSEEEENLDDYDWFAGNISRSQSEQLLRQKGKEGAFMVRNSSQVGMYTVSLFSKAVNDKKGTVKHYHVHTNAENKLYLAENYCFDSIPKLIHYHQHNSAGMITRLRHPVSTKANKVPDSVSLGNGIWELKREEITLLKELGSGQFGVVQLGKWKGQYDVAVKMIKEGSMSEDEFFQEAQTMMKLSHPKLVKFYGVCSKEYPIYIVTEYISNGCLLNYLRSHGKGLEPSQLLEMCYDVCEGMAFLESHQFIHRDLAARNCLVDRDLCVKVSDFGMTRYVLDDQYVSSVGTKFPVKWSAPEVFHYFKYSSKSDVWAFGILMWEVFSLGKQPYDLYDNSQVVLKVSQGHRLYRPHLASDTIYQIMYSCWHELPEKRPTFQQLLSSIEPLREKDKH
# [5] = biological target: T1, Cytoplasmic tyrosine-protein kinase BMX (Homo sapiens); conditions: at 1 µM
# [6] = biological target: Protein-tyrosine kinase 6 (Homo sapiens) (UniProt Q13882); conditions: at 0.1 µM
# Sequence of Protein-tyrosine kinase 6 (Homo sapiens) (Q13882 whole entry, looked up): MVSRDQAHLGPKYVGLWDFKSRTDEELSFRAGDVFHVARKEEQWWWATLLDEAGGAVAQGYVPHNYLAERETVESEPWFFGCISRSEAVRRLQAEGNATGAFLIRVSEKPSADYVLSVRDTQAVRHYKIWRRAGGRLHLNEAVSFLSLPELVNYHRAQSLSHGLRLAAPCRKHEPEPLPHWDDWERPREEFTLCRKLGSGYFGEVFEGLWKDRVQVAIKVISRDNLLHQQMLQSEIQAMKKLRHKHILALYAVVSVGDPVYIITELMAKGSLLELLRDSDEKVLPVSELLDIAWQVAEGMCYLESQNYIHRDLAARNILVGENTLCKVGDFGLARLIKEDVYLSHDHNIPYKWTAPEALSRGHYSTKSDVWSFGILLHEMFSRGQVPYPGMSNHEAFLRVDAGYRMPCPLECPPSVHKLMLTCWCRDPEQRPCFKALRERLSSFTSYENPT
# [7] = biological target: Protein-tyrosine kinase 6 (Homo sapiens) (UniProt Q13882); conditions: at 1 µM
# [8] = biological target: Tyrosine-protein kinase BTK (Homo sapiens) (UniProt Q06187); conditions: at 0.1 µM
# Sequence of Tyrosine-protein kinase BTK (Homo sapiens) (Q06187 whole entry): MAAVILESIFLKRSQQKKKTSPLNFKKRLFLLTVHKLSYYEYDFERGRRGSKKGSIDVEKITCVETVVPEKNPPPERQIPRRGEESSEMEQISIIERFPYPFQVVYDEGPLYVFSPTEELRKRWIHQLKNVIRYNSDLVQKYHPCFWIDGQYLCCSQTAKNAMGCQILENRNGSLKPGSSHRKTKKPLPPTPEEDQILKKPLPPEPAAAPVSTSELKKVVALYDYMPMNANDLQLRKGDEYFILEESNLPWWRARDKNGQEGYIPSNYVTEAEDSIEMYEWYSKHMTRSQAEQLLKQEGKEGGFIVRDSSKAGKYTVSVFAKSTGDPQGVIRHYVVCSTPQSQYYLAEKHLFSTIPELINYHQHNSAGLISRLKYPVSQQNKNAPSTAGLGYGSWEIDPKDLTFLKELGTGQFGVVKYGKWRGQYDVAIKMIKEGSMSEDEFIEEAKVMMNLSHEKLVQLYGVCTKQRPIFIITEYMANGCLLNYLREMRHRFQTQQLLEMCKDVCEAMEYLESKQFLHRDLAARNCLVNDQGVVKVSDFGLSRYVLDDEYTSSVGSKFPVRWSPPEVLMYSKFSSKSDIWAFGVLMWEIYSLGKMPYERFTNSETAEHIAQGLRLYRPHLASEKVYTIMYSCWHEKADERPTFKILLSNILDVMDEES
# [9] = biological target: Tyrosine-protein kinase BTK (Homo sapiens) (UniProt Q06187); conditions: at 1 µM
# [10] = biological target: Tyrosine-protein kinase CSK (Homo sapiens) (UniProt P41240); conditions: at 0.1 µM
# Sequence of Tyrosine-protein kinase CSK (Homo sapiens) (P41240 2-450 limits assumed): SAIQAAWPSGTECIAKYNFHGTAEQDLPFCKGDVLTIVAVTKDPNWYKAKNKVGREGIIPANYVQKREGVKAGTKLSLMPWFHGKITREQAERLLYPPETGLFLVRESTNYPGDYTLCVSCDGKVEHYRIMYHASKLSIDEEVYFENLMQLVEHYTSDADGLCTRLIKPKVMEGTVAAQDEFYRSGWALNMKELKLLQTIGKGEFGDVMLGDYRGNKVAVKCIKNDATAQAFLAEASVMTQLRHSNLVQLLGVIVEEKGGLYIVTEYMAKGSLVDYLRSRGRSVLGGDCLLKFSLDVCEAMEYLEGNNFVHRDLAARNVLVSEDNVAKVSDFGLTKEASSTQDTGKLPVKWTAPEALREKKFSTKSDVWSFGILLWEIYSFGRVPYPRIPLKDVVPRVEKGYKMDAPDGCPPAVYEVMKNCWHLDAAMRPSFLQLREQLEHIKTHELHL
# [11] = biological target: Tyrosine-protein kinase CSK (Homo sapiens) (UniProt P41240); conditions: at 1 µM
# [12] = biological target: T2, Discoidin domain-containing receptor 2 (Homo sapiens) (UniProt Q16832); conditions: at 0.1 µM
# T2 sequence (whole entry): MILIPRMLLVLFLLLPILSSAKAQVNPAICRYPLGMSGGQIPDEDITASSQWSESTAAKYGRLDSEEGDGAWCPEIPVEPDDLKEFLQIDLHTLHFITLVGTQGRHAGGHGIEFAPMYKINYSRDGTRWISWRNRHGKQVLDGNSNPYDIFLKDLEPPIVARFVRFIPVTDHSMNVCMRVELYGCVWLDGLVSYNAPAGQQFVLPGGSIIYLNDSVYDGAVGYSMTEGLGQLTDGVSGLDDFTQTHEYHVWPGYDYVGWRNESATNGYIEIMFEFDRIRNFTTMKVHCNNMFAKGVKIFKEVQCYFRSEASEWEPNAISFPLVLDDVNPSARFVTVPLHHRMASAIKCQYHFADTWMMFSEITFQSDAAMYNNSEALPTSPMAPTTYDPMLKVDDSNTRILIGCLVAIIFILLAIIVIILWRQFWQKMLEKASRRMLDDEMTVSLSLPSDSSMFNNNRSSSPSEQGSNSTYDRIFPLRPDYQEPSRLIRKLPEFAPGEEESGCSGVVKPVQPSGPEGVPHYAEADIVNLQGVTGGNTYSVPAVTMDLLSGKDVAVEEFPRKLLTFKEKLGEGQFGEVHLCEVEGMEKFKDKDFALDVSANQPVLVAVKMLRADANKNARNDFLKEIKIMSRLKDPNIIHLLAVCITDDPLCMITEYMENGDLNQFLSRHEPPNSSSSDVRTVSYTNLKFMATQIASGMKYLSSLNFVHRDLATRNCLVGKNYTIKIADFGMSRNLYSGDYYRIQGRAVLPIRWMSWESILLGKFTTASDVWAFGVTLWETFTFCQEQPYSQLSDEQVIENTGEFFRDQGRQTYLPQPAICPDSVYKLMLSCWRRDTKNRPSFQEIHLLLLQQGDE
# [13] = biological target: T2, Discoidin domain-containing receptor 2 (Homo sapiens); conditions: at 1 µM
# [14] = biological target: Epidermal growth factor receptor (Homo sapiens) (UniProt P00533); conditions: at 0.1 µM
# [15] = biological target: Epidermal growth factor receptor (Homo sapiens) (UniProt P00533); conditions: at 1 µM
# [16] = test system: Epidermal growth factor receptor (Homo sapiens), P00533 [L858R]; conditions: at 0.1 µM
# [17] = test system: Epidermal growth factor receptor (Homo sapiens), P00533 [L858R]; conditions: at 1 µM
# [18] = test system: Epidermal growth factor receptor (Homo sapiens), P00533 [L861Q]; conditions: at 0.1 µM
# Sequence of Epidermal growth factor receptor (Homo sapiens), P00533 [L861Q] (P00533 whole entry L861Q): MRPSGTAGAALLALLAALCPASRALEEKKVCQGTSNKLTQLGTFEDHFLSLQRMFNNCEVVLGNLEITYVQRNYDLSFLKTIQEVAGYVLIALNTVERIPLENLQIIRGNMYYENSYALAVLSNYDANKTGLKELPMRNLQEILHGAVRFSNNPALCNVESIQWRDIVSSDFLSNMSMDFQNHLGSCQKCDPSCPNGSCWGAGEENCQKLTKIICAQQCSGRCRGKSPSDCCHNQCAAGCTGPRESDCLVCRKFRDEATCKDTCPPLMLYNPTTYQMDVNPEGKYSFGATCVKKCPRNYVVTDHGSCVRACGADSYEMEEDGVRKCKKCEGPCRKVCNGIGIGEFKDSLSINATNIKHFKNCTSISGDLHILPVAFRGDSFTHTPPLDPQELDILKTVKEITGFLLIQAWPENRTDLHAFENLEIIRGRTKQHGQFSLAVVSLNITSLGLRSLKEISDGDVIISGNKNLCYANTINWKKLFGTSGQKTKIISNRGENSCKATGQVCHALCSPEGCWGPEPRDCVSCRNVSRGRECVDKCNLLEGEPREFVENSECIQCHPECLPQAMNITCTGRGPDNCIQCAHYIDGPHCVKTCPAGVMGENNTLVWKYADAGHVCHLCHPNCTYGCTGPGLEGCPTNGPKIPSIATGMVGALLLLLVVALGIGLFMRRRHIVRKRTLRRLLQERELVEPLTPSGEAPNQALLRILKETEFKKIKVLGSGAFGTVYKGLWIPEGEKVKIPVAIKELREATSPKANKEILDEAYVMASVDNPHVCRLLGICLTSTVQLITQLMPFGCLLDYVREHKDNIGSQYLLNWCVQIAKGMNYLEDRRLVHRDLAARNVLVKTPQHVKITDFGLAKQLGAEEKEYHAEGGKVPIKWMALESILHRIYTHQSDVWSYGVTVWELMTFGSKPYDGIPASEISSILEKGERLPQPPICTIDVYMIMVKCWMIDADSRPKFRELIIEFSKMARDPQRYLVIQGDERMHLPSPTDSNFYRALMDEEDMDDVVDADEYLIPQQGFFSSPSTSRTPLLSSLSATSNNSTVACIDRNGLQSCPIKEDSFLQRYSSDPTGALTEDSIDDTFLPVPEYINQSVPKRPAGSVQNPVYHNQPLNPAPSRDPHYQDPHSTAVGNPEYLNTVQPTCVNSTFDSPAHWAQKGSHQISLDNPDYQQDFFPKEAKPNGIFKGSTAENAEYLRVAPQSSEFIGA
# [19] = test system: Epidermal growth factor receptor (Homo sapiens), P00533 [L861Q]; conditions: at 1 µM
# [20] = test system: Epidermal growth factor receptor (Homo sapiens), P00533 [T790M]; conditions: at 0.1 µM
# Sequence of Epidermal growth factor receptor (Homo sapiens), P00533 [T790M] (P00533 whole entry T790M): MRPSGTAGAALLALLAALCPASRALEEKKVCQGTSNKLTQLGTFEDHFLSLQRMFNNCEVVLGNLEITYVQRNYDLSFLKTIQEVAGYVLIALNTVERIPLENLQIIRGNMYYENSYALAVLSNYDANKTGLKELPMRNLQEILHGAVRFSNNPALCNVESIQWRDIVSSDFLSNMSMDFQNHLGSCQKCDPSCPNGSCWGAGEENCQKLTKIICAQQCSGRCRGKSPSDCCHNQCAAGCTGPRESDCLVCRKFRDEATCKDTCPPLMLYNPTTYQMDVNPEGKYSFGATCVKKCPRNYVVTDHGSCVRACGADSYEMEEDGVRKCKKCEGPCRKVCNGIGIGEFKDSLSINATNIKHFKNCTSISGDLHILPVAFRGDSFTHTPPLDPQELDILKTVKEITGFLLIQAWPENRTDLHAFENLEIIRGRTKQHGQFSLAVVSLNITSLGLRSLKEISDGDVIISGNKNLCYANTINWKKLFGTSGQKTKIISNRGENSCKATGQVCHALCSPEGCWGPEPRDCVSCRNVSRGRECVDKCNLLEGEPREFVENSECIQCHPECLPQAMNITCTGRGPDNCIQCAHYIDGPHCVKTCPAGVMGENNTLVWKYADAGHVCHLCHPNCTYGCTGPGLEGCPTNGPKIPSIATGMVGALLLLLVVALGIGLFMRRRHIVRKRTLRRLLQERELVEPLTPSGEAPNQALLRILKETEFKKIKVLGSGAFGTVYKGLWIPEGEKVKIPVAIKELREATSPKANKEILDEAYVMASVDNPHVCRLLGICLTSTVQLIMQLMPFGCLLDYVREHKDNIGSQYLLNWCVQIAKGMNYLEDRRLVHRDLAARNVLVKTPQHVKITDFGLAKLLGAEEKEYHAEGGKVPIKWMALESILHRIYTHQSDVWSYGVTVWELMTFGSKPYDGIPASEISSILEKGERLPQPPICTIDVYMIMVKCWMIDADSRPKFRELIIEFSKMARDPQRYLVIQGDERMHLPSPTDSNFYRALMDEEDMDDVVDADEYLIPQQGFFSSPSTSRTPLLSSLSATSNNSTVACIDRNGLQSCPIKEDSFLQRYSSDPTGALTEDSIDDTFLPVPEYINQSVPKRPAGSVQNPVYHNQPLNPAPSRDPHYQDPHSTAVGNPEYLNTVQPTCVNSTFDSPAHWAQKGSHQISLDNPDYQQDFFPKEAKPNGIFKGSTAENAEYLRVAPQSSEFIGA
# Sequence of Tyrosine-protein kinase receptor UFO (Homo sapiens) (P30530 whole entry): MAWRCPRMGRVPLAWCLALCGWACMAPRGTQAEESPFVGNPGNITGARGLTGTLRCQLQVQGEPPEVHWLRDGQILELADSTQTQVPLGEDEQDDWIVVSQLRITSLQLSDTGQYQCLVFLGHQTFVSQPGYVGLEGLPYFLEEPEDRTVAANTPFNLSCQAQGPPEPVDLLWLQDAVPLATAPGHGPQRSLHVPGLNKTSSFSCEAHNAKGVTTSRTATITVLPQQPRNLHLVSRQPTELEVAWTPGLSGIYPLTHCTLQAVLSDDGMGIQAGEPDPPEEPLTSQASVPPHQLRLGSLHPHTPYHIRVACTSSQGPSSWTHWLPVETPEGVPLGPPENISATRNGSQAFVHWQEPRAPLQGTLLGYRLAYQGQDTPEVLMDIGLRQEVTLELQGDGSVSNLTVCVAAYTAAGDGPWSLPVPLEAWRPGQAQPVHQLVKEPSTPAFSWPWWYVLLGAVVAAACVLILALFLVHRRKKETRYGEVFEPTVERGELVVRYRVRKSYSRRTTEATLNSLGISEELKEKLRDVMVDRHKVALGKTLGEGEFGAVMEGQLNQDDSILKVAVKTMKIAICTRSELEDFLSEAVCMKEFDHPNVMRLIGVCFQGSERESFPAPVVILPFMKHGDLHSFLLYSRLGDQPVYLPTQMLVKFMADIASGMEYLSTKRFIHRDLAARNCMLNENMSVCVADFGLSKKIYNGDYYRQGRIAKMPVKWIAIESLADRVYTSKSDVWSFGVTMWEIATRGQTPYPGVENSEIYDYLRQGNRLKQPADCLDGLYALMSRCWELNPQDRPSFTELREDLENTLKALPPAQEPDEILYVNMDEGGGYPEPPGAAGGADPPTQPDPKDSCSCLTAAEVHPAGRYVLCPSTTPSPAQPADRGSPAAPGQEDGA
Compound,inhibition [1] [%],inhibition [2] [%],inhibition [3] [%],inhibition [4] [%],inhibition [5] [%],inhibition [6] [%],inhibition [7] [%],inhibition [8] [%],inhibition [9] [%],inhibition [10] [%],inhibition [11] [%],inhibition [12] [%],inhibition [13] [%],inhibition [14] [%],inhibition [15] [%],inhibition [16] [%],inhibition [17] [%],inhibition [18] [%],inhibition [19] [%],inhibition [20] [%]
CCc1cccc(NC(=O)Nc2ccc(Oc3ccc4nc(NC(=O)OC)[nH]c4c3)cc2)c1,25.5,2.34,0.6,-1.67,1.67,1.3,1.76,1.67,1.57,4.01,3.75,78,80.2,8,7.33,2.52,5.42,0.96,2.05,1.06
O=C1NC(=O)C(c2cccc(Cl)c2)=C1Nc1ccc(O)c(Cl)c1,-0.83,0.13,5.96,4.05,1.46,-2.09,-2.04,-0.33,1.57,0.82,-5.59,-1.25,-1.13,-0.21,1.12,-2.01,-0.47,-0.43,-0.33,-0.72
Nc1ncnc2occ(-c3ccc(NC(=O)Nc4cccc(C(F)(F)F)c4)cc3)c12,45.3,7.81,49.1,20.4,71.3,2.23,7.46,0.15,6.68,7.62,44.4,64,79.2,1.36,7.97,3.92,6.22,2.76,3.15,2.8
CCCN1CCC=C(c2ccc(Nc3nc(Nc4ccccc4C(N)=O)c4cc[nH]c4n3)c(C)c2)C1,58.1,1.84,9.78,3.95,7.54,1.91,17.4,-2.03,-0.62,-1.32,1.79,1.12,3.26,3.3,8.18,0.06,9.35,1.44,6.61,2.92
COc1cc2ncn(-c3cc(O[C@H](C)c4ccccc4Cl)c(C(N)=O)s3)c2cc1OC,8.37,5.28,23.4,2.09,9.76,-0.56,3.6,1.78,6.48,4.29,10.1,8.95,12,3.12,3.34,3.8,14.9,2.61,5.37,1.29
COc1cc2c(cc1Nc1nc(N3CCc4ccccc43)c3cc[nH]c3n1)N(C(=O)CN(C)C)CC2,21.4,0.59,4.28,-0.34,4.16,1.24,0.03,1.01,2.65,3.07,0.41,0.28,0.74,-0.08,1.28,1.45,2.18,1.47,-0.39,1.57
Cc1cccc(-c2n[nH]cc2-c2ccc3ncccc3n2)n1,0.83,1.31,3.22,3,0.92,0.3,2.48,-0.91,-1.51,-1.25,0.97,0.57,0.86,-0.16,0.24,-0.08,-1.71,-1.59,-1.42,-0.88
COc1cc2ncn(-c3cc(OCc4ccccc4Cl)c(C(N)=O)s3)c2cc1OC,2.44,1,23.1,1.94,4.4,0.65,7.77,-0.87,1.14,0.5,4.61,0.71,0.75,2.48,8.81,1.49,13.4,-0.11,5.11,-1.99
CC1=C(C(=O)Nc2ccc3[nH]ncc3c2)C(c2ccc(Cl)c(Cl)c2)CC(=O)N1 (stereo not given),-5.55,1.97,18.3,-1.91,2.22,3.17,3.02,0.53,3.13,1.65,4.23,3.12,3.67,6.77,8.22,1.45,5.4,1.95,0.96,0.19
COc1ccccc1Nc1ncc(-c2ccccc2)o1,-5.15,4.5,5.8,4.01,6.53,2.03,6.6,0.53,3.39,2.72,3.11,0.86,0.42,1.13,5.3,0.79,0.46,1.31,1.75,2.11
CN1CCC(C(=O)Nc2n[nH]c3nnc(-c4ccccc4)cc23)CC1,–,3.19,1.79,4.52,3.87,4.01,6.78,-0.63,-0.24,4.02,6.5,0.55,1,10.2,7.57,1.7,3.79,2.96,6.37,1.89
Cn1cc(C=C2C(=O)Nc3cccnc32)c2ccccc21,19.1,–,–,3.27,4.89,0.63,2.28,1.87,3.46,1.5,-0.79,0.93,4.03,–,–,–,–,–,–,–
COc1cc2ncn(-c3cc(O[C@@H](C)c4ccccc4Cl)c(C(N)=O)s3)c2cc1OC,-5.82,11.1,51.2,2.71,6.64,-0.13,7.91,-0.58,1.4,1.7,5.68,1.33,1.58,0.08,7.32,5.96,26.9,3.26,7.73,1.35
